The record followed here is PubChem BioAssay (EPA / NIEHS).

Several values for one entry are separate records, joined by “and”; a condition that tells them apart may be missing. Identical values can stand only once. Results filed as inconclusive are left out. Where a structure was tested more than once in an assay, its records may differ in their call. Activity calls are given as the source filed them. How the source made its calls, unless noted: active means hit-call score of the fitted dose curve at least 0.9, where 1 is the maximum; inactive means score below 0.9.

Assay [1] concerns the target human Vitamin D Receptor (VDR), VDR (gene 7421) (UniProt P11473). In words: ATG_VDR_TRANS: Attagene TRANS-FACTORIAL HepG2 Assay for human Vitamin D Receptor (VDR) (AID 2283022; active means hit-call score of the fitted dose curve at least 0.9, where 1 is the maximum). Summed up: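 Transactivation by an exogenous VDR-Gal4 chimera in transiently transfected HepG2 cells was measured as reporter transcript level 24 hours after chemical treatment. RT-PCR products were analysed by capillary electrophoresis and fitted in the positive direction relative to DMSO.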

Assay [2] concerns the target Retinoic acid receptor RXR-alpha (Homo sapiens) (UniProt P19793). In words: ATG_RXRa_TRANS: Attagene TRANS-FACTORIAL HepG2 Assay for human Retinoid X Receptor alpha (RXRa) (AID 2283012; active means hit-call score of the fitted dose curve at least 0.9, where 1 is the maximum). Put shortly: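 HepG2 cells transiently transfected with multiplexed GAL4-UAS reporter units and chimeric NR-GAL4 fusions, dosed 24 h. Reporter mRNA measured by RT-PCR, FAM labelling, HpaI digestion and capillary electrophoresis; gain-of-signal fitted relative to DMSO baseline.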

Read-out in assay [3]: E-selectin (Homo sapiens) (UniProt P16581)
In words: BSK_3C_Eselectin: BioMAP Diversity Plus: 3C Assay for Eselectin Biomarker Activity (AID 2283015).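 On outcome: cell surface E-selectin protein quantified by ELISA 24 h after dosing.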 The note with it: primary human endothelial cells (HUVEC); actives raise or lower the signal. Put shortly:
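E-selectin ELISA readout, fitted bidirectionally relative to DMSO, taken 24 h post-dosing in HUVEC cultures of the 3C system. Overt cytotoxicity tracked with sulforhodamine B staining of parallel wells.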

Read-out in assay [4]: Interleukin-1 alpha (IL1a), IL1A (gene 3552)
In words: BSK_BE3C_IL1a: BioMAP Diversity Plus: BE3C Assay for Interleukin-1 alpha (IL1a) Biomarker Activity (AID 2283016). The note with it: primary human bronchial epithelial cells; actives raise or lower the signal. Put shortly: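 Human primary bronchial epithelial cells (BE3C system) were dosed with compound and IL-1a measured by ELISA 24 h later. Activity was fitted bidirectionally against DMSO baseline; cytotoxicity was tracked in parallel cultures by SRB total-protein staining.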

Read-out in assay [5]: Monocyte Chemoattractant Protein-1 (MCP1), CCL2 (gene 6347)
In words: BSK_3C_MCP1: BioMAP Diversity Plus: 3C Assay for Monocyte Chemoattractant Protein-1 (MCP1) Biomarker Activity (AID 2283017). Conditions: primary human endothelial cells (HUVEC); actives raise or lower the signal. Summed up: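 MCP-1 was measured by ELISA 24 h after dosing in primary HUVEC 3C cultures and fitted in both directions relative to DMSO; cytotoxicity was checked by SRB total-protein staining in parallel wells.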

Read-out in assay [6]: Monocyte Chemoattractant Protein-1 (MCP1), CCL2 (gene 6347)
In words: BSK_4H_MCP1: BioMAP Diversity Plus: 4H Assay for Monocyte Chemoattractant Protein-1 (MCP1) Biomarker Activity (AID 2283018). The note with it: primary human endothelial cells (HUVEC); actives raise or lower the signal. Put shortly:
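Human umbilical vein endothelial cells (4H system) dosed with chemical; MCP-1 measured by ELISA 24 h after dosing. Bidirectional curve fitting against DMSO negative control as baseline; parallel SRB total-protein staining tracks overt cytotoxicity.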

Read-out in assay [7]: Human Leukocyte Antigen - DR isotype (HLADR), HLA-DRA (gene 3122)
In words: BSK_3C_HLADR: BioMAP Diversity Plus: 3C Assay for Human Leukocyte Antigen - DR isotype (HLADR) Biomarker Activity (AID 2283019).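 On outcome: ELISA of cell-surface HLA-DR on HUVEC 24 h after dosing.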 Conditions: primary human endothelial cells (HUVEC); actives raise or lower the signal. Put shortly:
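Bidirectional fitting against DMSO was applied to the HLA-DR ELISA signal from human umbilical vein endothelial cells, 24 h post-dose. Cytotoxicity came from parallel SRB total-protein staining; 3C proliferation was counted by SRB at 48 h.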

Read-out in assay [8]: Interleukin-8 (IL8), CXCL8 (gene 3576)
In words: BSK_3C_IL8: BioMAP Diversity Plus: 3C Assay for Interleukin-8 (IL8) Biomarker Activity (AID 2283020). Conditions: primary human endothelial cells (HUVEC); actives raise or lower the signal. Put shortly: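 Primary human umbilical vein endothelial cells (3C system) were exposed to test chemical for 24 h, then IL-8 was quantified by ELISA. Responses were fitted bidirectionally against DMSO vehicle as baseline.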

Read-out in assay [9]: Monokine induced gamma interferon (MIG), CXCL9 (gene 4283)
In words: BSK_3C_MIG: BioMAP Diversity Plus: 3C Assay for Monokine induced gamma interferon (MIG) Biomarker Activity (AID 2283021). The note with it: primary human endothelial cells (HUVEC); actives raise or lower the signal. Summed up: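 Primary human umbilical vein endothelial cells in the 3C system were exposed to chemical for 24 h, after which MIG was quantified by ELISA. Activity was fitted bidirectionally against DMSO as negative control and baseline.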

Assay [10] in a line: BSK_3C_SRB: Viability Assessment in the BioMAP Diversity Plus: 3C Assay (AID 2283023).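 Further: fitted both ways against DMSO so a hit may be signal rise or drop.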 Conditions: primary human endothelial cells (HUVEC). Summed up: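 Cytotoxicity readout in parallel HUVEC 3C cultures: after 24 h compound exposure, cells fixed with 10% TCA, stained with 0.1% SRB and read at 560 nm. Gain or loss relative to DMSO fitted.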
Read-out in assay [11]: Matrix Metallopeptidase 1 (MMP1), MMP1 (gene 4312)
In words: BSK_BE3C_MMP1: BioMAP Diversity Plus: BE3C Assay for Matrix Metallopeptidase 1 (MMP1) Biomarker Activity (AID 2283024). The note with it: primary human bronchial epithelial cells; actives raise or lower the signal. Summed up:
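Primary human bronchial epithelial cells were dosed with test chemicals, and MMP1 levels were measured by ELISA 24 h later. Data were fitted bidirectionally against DMSO as the negative control and activity baseline.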

A short description of assay [12]: BSK_3C_Vis: BioMAP Diversity Plus: 3C Assay for Morphology Visualization (AID 2283025).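 Further: fitted both ways so gain or loss versus DMSO counts.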 The note with it: primary human endothelial cells (HUVEC). Put shortly:
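Human umbilical vein endothelial cells in the 3C system were imaged by light microscopy 24 h after chemical dosing to record cell morphology. Activity was fitted bidirectionally against DMSO as negative control and baseline; the endpoint serves as a background control.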

Read-out in assay [13]: Pselectin, SELP (gene 6403)
In words: BSK_4H_Pselectin: BioMAP Diversity Plus: 4H Assay for Pselectin Biomarker Activity (AID 2283026). The note with it: primary human endothelial cells (HUVEC); actives raise or lower the signal. Put shortly: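 Primary human umbilical vein endothelial cells were exposed to test chemical for 24 h, then cell-surface P-selectin was quantified by ELISA. Activity was fitted bidirectionally against DMSO as negative control and baseline.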

Assay [14] is described as follows: BSK_4H_SRB: Viability Assessment in the BioMAP Diversity Plus: 4H Assay (AID 2283027).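 Further: cells exposed to compound for 24 h before staining.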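 On AC50: curves fitted both ways versus DMSO so AC50 may be loss or gain.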 Conditions: primary human endothelial cells (HUVEC). Put shortly: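 Human umbilical vein endothelial cells were dosed with chemical and, after 24 h, fixed with 10% TCA, stained with 0.1% sulforhodamine B, and read at 560 nm to give total protein as a cytotoxicity measure. Bidirectional fitting relative to DMSO control.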

Assay [15] is described as follows: BSK_BE3C_SRB: Viability Assessment in the BioMAP Diversity Plus: BE3C Assay (AID 2283028). Conditions: primary human bronchial epithelial cells. Summed up: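 Cytotoxicity read-out: SRB (0.1%) staining of TCA-fixed (10%) human lung bronchial epithelial cells, absorbance 560 nm, 24 h post-dosing. Curves fitted both directions relative to DMSO.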
Read-out in assay [16]: Thrombomodulin, THBD (gene 7056)
In words: BSK_3C_Thrombomodulin: BioMAP Diversity Plus: 3C Assay for Thrombomodulin Biomarker Activity (AID 2283029). The note with it: primary human endothelial cells (HUVEC); actives raise or lower the signal. Put shortly: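 Primary human umbilical vein endothelial cells (3C system) were exposed to chemical for 24 h, then thrombomodulin levels were measured by ELISA. Activity was fitted bidirectionally against the DMSO negative control as baseline.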

The target of assay [17] is human Retinoid X Receptor beta (RXRb), RXRB (gene 6257) (UniProt P28702). In words: ATG_RXRb_TRANS: Attagene TRANS-FACTORIAL HepG2 Assay for human Retinoid X Receptor beta (RXRb) (AID 2283013; active means hit-call score of the fitted dose curve at least 0.9, where 1 is the maximum). Summed up: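 HepG2 cells transiently transfected with multiplexed reporter units driven by GAL4-UAS and exogenous chimeric NR-Gal4 proteins; treated 24 h. Reporter mRNA measured by RT-PCR, 6-FAM labelling and capillary electrophoresis; gain-of-signal fitted versus DMSO baseline.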
human Retinoid X Receptor beta (RXRb), RXRB (gene 6257), sequence (P28702 whole entry, looked up, the tested form may be a part): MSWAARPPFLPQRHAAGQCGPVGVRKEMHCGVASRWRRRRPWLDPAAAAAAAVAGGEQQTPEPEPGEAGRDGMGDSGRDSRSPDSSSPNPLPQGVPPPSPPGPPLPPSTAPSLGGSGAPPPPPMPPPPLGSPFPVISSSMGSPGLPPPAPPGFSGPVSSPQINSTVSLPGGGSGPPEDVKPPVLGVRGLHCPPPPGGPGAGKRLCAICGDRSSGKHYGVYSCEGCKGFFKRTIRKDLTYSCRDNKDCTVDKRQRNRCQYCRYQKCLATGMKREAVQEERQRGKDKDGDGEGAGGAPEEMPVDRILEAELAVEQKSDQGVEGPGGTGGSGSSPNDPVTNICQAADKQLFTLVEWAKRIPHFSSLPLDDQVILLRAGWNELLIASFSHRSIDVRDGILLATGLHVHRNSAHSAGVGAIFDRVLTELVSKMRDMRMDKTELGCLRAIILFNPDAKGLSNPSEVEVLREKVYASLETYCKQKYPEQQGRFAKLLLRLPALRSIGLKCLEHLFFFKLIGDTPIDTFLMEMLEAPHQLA

E-selectin (Homo sapiens), sequence (P16581 whole entry, looked up): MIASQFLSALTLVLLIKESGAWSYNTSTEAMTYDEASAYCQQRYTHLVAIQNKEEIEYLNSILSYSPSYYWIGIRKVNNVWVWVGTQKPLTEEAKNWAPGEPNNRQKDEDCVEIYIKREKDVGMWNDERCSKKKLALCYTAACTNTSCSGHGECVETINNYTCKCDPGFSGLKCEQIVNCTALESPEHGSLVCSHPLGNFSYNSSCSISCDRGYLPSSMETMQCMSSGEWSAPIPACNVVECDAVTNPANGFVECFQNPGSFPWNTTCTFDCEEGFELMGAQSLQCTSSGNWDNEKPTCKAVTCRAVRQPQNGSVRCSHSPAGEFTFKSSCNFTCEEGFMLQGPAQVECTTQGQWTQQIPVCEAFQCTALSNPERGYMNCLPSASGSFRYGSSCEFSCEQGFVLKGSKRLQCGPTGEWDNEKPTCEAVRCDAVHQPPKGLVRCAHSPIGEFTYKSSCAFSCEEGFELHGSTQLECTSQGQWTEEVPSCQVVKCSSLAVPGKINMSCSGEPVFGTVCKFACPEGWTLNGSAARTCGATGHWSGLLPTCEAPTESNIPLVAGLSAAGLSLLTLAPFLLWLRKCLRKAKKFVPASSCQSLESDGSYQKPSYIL
Retinoic acid receptor RXR-alpha (Homo sapiens), sequence (P19793 whole entry, looked up, the tested form may be a part): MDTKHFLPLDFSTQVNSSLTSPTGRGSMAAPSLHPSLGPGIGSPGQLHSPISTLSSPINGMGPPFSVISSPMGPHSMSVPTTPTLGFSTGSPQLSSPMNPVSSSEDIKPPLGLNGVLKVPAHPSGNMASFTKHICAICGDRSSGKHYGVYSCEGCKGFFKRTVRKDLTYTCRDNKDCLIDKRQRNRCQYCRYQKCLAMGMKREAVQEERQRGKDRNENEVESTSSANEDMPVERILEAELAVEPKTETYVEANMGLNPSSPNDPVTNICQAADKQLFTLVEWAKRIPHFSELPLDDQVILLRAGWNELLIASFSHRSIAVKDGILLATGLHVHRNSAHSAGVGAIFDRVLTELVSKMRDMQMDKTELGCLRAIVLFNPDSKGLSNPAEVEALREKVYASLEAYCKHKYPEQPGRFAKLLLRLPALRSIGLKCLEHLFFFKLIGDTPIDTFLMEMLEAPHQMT
human Vitamin D Receptor (VDR), VDR (gene 7421), sequence (P11473 whole entry, looked up, the tested form may be a part): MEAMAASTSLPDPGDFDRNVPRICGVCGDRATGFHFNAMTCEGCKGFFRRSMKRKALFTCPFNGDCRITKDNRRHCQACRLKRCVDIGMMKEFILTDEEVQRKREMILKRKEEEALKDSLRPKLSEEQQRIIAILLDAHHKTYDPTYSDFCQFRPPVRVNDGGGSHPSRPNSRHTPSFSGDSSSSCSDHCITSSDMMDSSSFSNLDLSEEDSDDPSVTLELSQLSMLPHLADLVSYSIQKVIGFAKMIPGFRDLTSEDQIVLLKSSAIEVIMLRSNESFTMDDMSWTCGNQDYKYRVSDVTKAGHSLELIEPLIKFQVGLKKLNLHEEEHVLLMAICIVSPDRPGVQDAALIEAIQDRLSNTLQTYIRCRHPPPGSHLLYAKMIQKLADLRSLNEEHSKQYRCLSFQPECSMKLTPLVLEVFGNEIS

As to `CCCCN(CC)C(=O)SCCC`, the call in assay [1] was inactive.
Regarding `O=S1(=O)OCC2C(CO1)C1(Cl)C(Cl)=C(Cl)C2(Cl)C1(Cl)Cl` (stereo not given), the result in assay [2], in assay [3], in assay [4], in assay [5], in assay [8] and in assay [9] was inactive. The outcome in [11], in assay [12], in assay [15] and in [16] was inactive. The AC50 (usually the midpoint of the concentration-response curve, whichever way the signal moves) in [6] is 10.1 µM (active); in [7], 24.1 µM (active); in assay [10] it was 20 µM (active); in assay [13] it was 12.2 µM (active); in assay [14], 12.3 µM (active).
For the compound `CCCCN(CCCC)N=O`, the compound was classed as inactive in assay [2], in assay [3], in assay [4], in [6], in assay [7] and in [8]. Further, the result in [9], in [10], in assay [11], in assay [12], in assay [14] and in assay [15] was inactive. For the same compound, the result in [16] was inactive.
As for `c1cc2c3c(cccc3c1)CC2`, the outcome in [3], in assay [4], in assay [6], in assay [7], in [8] and in [9] was inactive. For the same compound, the outcome in assay [10], in [11], in assay [12], in assay [13], in [14] and in [15] was inactive. Further, in assay [16], the result was inactive.
On to `CCCCOCC1CO1` (stereo not given), for which the call in [1] was inactive.
As to `COP(N)(=S)OC`, the outcome in assay [2], in assay [3], in [4], in [6], in [7] and in assay [8] was inactive. For the same compound, the outcome in assay [9], in assay [1], in assay [10], in assay [11], in [12] and in assay [13] was inactive. Also, the result in assay [14], in assay [15] and in assay [16] was inactive.
`Oc1ccc(I)cc1`: the call in assay [2] and in assay [1] was inactive.
On to `C=CC(=O)OCC(F)(F)C(F)F`, for which the compound was called inactive in assay [2], in assay [4], in [6], in [8], in assay [9] and in assay [10]. Also, the outcome in [11], in assay [14], in assay [15] and in [16] was inactive. For the same compound, the AC50 in assay [3] is 18.4 µM (active) and 20.4 µM (active); in [7] it was 41.1 µM (active) and 43.6 µM (active); in [16] it was 8.19 µM (active).
Consider `O=S(=O)(c1ccc(O)cc1)c1ccc(O)cc1`, for which the compound was called inactive in assay [2] and in assay [1].
For `NC(=O)C(F)(F)C(F)(F)F`, the result in assay [2], in assay [3], in assay [4], in assay [6], in assay [7] and in assay [8] was inactive. The result in assay [9], in assay [1], in [10], in [11], in assay [13] and in assay [14] was inactive. Moreover, the outcome in assay [15] and in assay [16] was inactive.
For the compound `ClC(Cl)(Cl)c1ccccc1`, the compound was called inactive in assay [2], in assay [3], in [4], in assay [6], in assay [7] and in [8]. Moreover, the result in assay [9], in assay [1], in assay [10], in assay [11], in [12] and in assay [13] was inactive. The result in [14], in [15] and in assay [16] was inactive.
`c1nc[nH]n1`: the call in assay [17], in [3], in assay [4], in assay [5], in assay [6] and in assay [7] was inactive. Also, the outcome in [8], in [9], in assay [1], in assay [10], in assay [11] and in assay [12] was inactive. Besides, the outcome in assay [14], in assay [15] and in assay [16] was inactive.
Consider `CCOS(=O)(=O)OCC`, for which the result in assay [3], in assay [4], in assay [5], in assay [6], in assay [7] and in assay [8] was inactive. Besides, the outcome in assay [9], in assay [10], in assay [11], in assay [12], in assay [14] and in [15] was inactive. For the same compound, the result in assay [16] was inactive.
On to `CCOP(=S)(Oc1ccc([N+](=O)[O-])cc1)c1ccccc1` (stereo not given), for which the outcome in assay [3], in [4], in assay [5], in assay [6], in [7] and in assay [8] was inactive. Further, the result in assay [9], in [1], in assay [10], in [11], in [12] and in assay [14] was inactive. In addition, the outcome in assay [15] and in [16] was inactive.
In the case of `O=C(O)C(Cl)Cl`, the result in [2], in assay [3], in [4], in [5], in assay [6] and in assay [7] was inactive. Further, the outcome in assay [8], in assay [9], in [10], in assay [11], in assay [12] and in [14] was inactive. The result in [15] and in assay [16] was inactive.
Turning to `O=[N+]([O-])c1ccccc1`, the AC50 in assay [17] is 10.7 µM (active). In addition, the result in assay [3], in assay [4], in [5], in assay [6], in [7] and in assay [8] was inactive. The outcome in [9], in assay [10], in [11], in assay [12], in assay [13] and in assay [14] was inactive. Also, the result in [15] and in assay [16] was inactive.
